D1 potentiator – enhances dopamine response at the human D1 receptor; potentiation, % at 10 µM; P21728; hit rate 0.036% among 360,000; HEK293 TREx D1 cells, calcium flux, dopamine EC20 potentiation; in the data active means potentiation above about 30%; further: 0% is about no effect
Target sequence (P21728 whole entry, looked up): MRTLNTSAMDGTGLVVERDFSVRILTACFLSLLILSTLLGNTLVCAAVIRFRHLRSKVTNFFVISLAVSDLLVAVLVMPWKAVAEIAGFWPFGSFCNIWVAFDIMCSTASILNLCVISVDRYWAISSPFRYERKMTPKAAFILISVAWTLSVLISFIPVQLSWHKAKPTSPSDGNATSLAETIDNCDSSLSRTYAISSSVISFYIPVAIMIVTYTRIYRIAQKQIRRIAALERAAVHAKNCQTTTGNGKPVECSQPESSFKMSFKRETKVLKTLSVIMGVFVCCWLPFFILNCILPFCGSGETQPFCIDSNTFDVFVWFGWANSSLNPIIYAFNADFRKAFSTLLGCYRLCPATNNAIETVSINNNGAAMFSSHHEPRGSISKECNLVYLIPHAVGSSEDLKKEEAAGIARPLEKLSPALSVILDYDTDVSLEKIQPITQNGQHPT
DRD3 agonist – agonists of human D3 dopamine receptor. P35462. D3R DiscoveRx beta-arrestin cells, luminescence, 90 min. max activation, %. hit rate 0.58% among 410,000; in the data active means max activation above about 30%; further: 0% is about no effect
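Agonist mode: compounds and dopamine controls were applied to plated cells for 90 min at 37 degrees C after an overnight attachment at 1500 cells/well. Luminescent read-out followed 30 - 60 minutes at room temperature with DiscoveRx detection reagent.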
D1 agonist – agonists of human D1 dopamine receptor | P21728 | HEK293 T-REx D1 cells, calcium flux, agonist mode | activation, % at 2 µM | hit rate 1% among 360,000 | AID 504660; in the data active means activation above about 30%; further: 0% is about no effect
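Tetracycline-induced HEK293 TREx D1 cells, force-coupled to calcium signalling, were dye-loaded with a no-wash calcium kit. Compound was pin-added after a 10 s baseline. Fluorescence was read kinetically at 1 cycle/s for 180 s, with calcium rises flagged as agonism.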
DRD3 antagonist – blocks the human D3 dopamine receptor; P35462; D3R cells, DiscoveRx beta-arrestin luminescence, antagonist mode; hits give low values; hit rate 2.5% among 360,000; max response, negative = inhibition, %; in the data active means max response below about -50%; inconclusive means no clear call, values can overlap the other calls; further: on the % scale 0 is the no-effect control and ±100 the full control effect
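Cells expressing the human receptor were seeded at 1500 cells/well, incubated overnight at 37 degrees C in 5% CO2, then exposed to library compounds with dopamine controls for 90 minutes at 37 degrees C before luminescent detection.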
D1 antag – blocks dopamine activation of the human D1 receptor; P21728; HEK293 TREx D1 cells, calcium flux, dopamine EC80; hits give low values; activity change, negative = inhibition, % at 10 µM; hit rate 3.2% among 360,000; AID 504652; in the data active means activity change below about -30%; further: on the % scale 0 is the no-effect control and ±100 the full control effect
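Allosteric or orthosteric antagonism assessed as attenuation of the calcium response to EC80 dopamine, added 180 s after compound, in induced HEK293 Trex D1 cells loaded with no-wash calcium dye.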
* hit, by the source's call; ? = inconclusive; · = no result shown; ! = a repeat was not active. Sampled rows, rich in hits. Any-hit rate of the full collection: about 6%.

SMILES	D1 potentiator	DRD3 agonist	D1 agonist	DRD3 antagonist	D1 antag
CC1CCCN(CCCNC(=O)c2cc(Sc3ccc(F)cc3)nc3ccccc23)C1 (configuration not stated)	-2	-41	26	·	-22
COc1ccccc1CNS(=O)(=O)c1cc(C(=O)Nc2cccc(C(F)(F)F)c2)ccc1F	-4	-8	0	·	-23
Cc1ccc(-n2c(C)c(C)c3c(NCCN(C)C)ncnc32)cc1	-10	4	0	10	-38*
CN(C)c1ccc(C=C2SC(=S)N(Cc3ccco3)C2=O)cc1	·	4	·	11	·
CC(=O)c1cccc(NC(=O)c2oc(=O)c3ccccc3c2-c2ccccc2)c1	-2	4	5	·	-43*
COCCNC(=O)Cn1nc(N2CCN(c3ccccc3OC)CC2)ccc1=O	3	-18	1	·	9
O=C(NCCCn1cccn1)c1cc(COc2ccc(F)cc2Cl)on1	3	1	-1	-8	-17
CN1CCN(C(=S)NCCc2ccccc2)CC1	-1	-16	4	-87*	1
Cc1ccc(CNC(=O)CN(c2cccc([N+](=O)[O-])c2)S(C)(=O)=O)cc1	-3	-1	-1	10	-35*
CCOC(=O)C1=C(Cc2ccc(Cl)cc2)C(=O)c2ccccc2C1=O	-3	-20	9	-76*	-8
COc1ccccc1CNS(=O)(=O)c1cc(-c2cc(C)no2)ccc1C(C)C	-6	-4	18	-3	-38*
Cc1ccc([N+](=O)[O-])cc1NC(=O)C(C)N1CCCCC1 (configuration not stated)	-9	-29	0	-24	2
O=C(O)CCCNS(=O)(=O)c1cccs1	-7	-6	2	-16	-58*
COc1ccc(C)cc1NC(=O)COc1cc(=O)n(C)c2ccccc12	-3	1	0	·	-5
CCOC(=O)CSc1nc2ccc(NC(=O)COc3ccc(F)cc3)cc2s1	-1	-9	5	·	2
CCc1nn2c(=O)cc(COC(=O)CNC(=O)COc3ccc(C)cc3)nc2s1	-10	-17	1	·	-52*
O=C1COc2ccc(C(=O)COC(=O)Cc3c(F)cccc3Cl)cc2N1	1	-4	12	-5	-31*
Cn1cnnc1SCC(=O)Nc1ccccc1F	-2	1	3	2	1
CC1CC(=O)N(CC(=O)Nc2ccc(F)cc2F)c2ccccc2S1 (configuration not stated)	1	1	1	·	5
C/C(=C(\CCO)SS/C(CCO)=C(\C)N(C=O)Cc1cnc(C)nc1N)N(C=O)Cc1cnc(C)nc1N	·	9	·	·	·
Cc1ccc(C)n1Cc1ccccc1Cl	-5	18	-1	9	·
COc1ccc(CNC(=O)c2ccc(CS(=O)Cc3ccccc3Cl)o2)cc1 (configuration not stated)	-3	-18	2	·	6
Cc1ccc2c(CC(=O)Nc3c(C)n(C)n(-c4ccccc4)c3=O)coc2c1	-3	-8	0	-6	-80*
COc1ccc(C2=C/C(=C/c3cccnc3)C(=O)O2)cc1OC	-12	-4	60*	-7	-21
O=C(CSc1nc2c(c(=O)n1-c1ccc(Cl)cc1)SCC2)NCC1CCCO1 (configuration not stated)	-13	-8	5	?	-32*
SMILES	D1 potentiator	DRD3 agonist	D1 agonist	DRD3 antagonist	D1 antag
CCOc1ccc(-n2ccnc2SCC(=O)Nc2cc(C)ccc2C)cc1	-7	12	-1	·	-46*
Cn1c(CN2CCCC2)nc2cc(NC(=O)Nc3ccccc3)ccc21	-1	-13	-1	-103*	2
CCCN(CCC)CCNC(=O)CCC(=O)Nc1ccc2nc(N3CCOCC3)cc(C)c2c1	-6	-43	1	-66*	-5
CC(=O)c1cc(C#N)c(Oc2ccc(Cl)cc2Cl)nc1C	·	3	·	-56*	·
O=C(Cn1cc(S(=O)(=O)c2ccc(F)cc2)c(=O)c2cc3c(cc21)OCO3)Nc1ccccc1	0	2	2	·	-34*
O=C1NC(c2ccc(Br)cc2)Nc2ccccc21 (configuration not stated)	-4	-5	-2	16	-32*
CC1CCN(CCCOc2ccc(Cl)cc2Br)CC1	-10	-23	14	-89*	-12
Cc1ccc(C)c(NC(=O)CSc2nc3c([nH]c4ccccc43)c(=O)n2-c2ccc(F)cc2)c1	-6	-6	1	·	-15
O=C(CN1CCN(c2ccccc2)CC1)Nc1ccccc1Cl	-3	6	0	0	·
Cc1cc(-c2ccc(C)c(S(=O)(=O)NCC3CCN(Cc4ccc(F)cc4)CC3)c2)on1	-7	-12	9	-17	-33*!
Oc1c(C(c2ccc(Cl)cc2)N2CCCC2)cc(Cl)c2cccnc12 (configuration not stated)	3	-9	17	-106*	-20
Cc1cccc(C(=O)NC2CC3CCCC(C2)N3S(=O)(=O)c2ccccc2)c1 (configuration not stated)	3	6	2	5	5
C#CCNC(=O)C1=C[C@@H](C2CCCCC2)C[C@@H](OCc2ccc(CO)cc2)O1	-5	0	0	17	-13
CCC(=O)Oc1c(Sc2ccc(Cl)cc2)c(C)nn1C(C)(C)C	2	-13	5	·	12
Cc1nc(-c2ccc(S(=O)(=O)N3CCN(c4ccccc4F)CC3)cc2)co1	-5	-1	1	·	-34*
COc1ccc(CC(=O)NNC(=S)Nc2ccccc2)cc1Cl	-8	5	1	-8	21
COc1ccc(CNC(=O)Cn2ncn3nc(-c4cccs4)cc3c2=O)cc1	4	6	-2	·	-18
CNC(=O)c1ccccc1Sc1ccc2c(/C=C/c3ccccn3)n[nH]c2c1	·	6	·	·	·
CCOc1ccc(Nc2c(S(=O)(=O)c3ccc(Cl)cc3)cnc3ccc(OC)cc23)cc1	-8	-4	2	·	10
O=C1CCN(Cc2ccccc2)CCN1[C@H](CO)c1ccccc1	-3	-9	-1	-51*	3
CC(=O)Nc1cccc(NC(=O)c2cc3c(=O)n4cccc(C)c4nc3n2C)c1	-2	-3	5	·	-1
O=C(Cc1ccccc1)Nc1ccc(NC(=O)c2ccc(Br)cc2)cc1	6	2	3	20	-10
Cc1cc2ccccc2n1CCNC(=O)C(C)C	-7	-12	3	0	-6
Cc1cccc(N2CCN(C(=O)c3cnn(-c4ccccc4Cl)c3C3CCN(C(=O)OC(C)(C)C)CC3)CC2C)c1 (configuration not stated)	2	4	0	·	0
Clc1cccc(Cl)c1OCCCCN1CCCCC1	-1	-11	5	11	-14
Nc1nnc(SCC(=O)Nc2nccs2)s1	-5	-3	1	-3	-43*
OC(C#CCN1CCCCC1)(c1ccccc1)c1ccccc1	-6	-22	9	-79*	-22
O=C(O)C(c1ccccc1)N1C(=O)/C(=C\c2ccc(-c3ccc(Br)cc3)o2)SC1=S (configuration not stated)	27	-4	66*	26	68
CCC(CC)C(=O)Nc1ccc(C(=O)OCc2cc(=O)n3nc(C4CC4)sc3n2)cc1	0	27	-1	·	5

Bioassay records as filed in PubChem BioAssay.
